{"source": "PubChem BioAssay (NCATS)", "note": "Results filed as inconclusive are left out. A number with no mark means an inactive call. Active and inactive are the calls of the source. Calls follow the shape of the dose curve; as a rule, active = well fitted curve in the direction sought with a large enough effect; inconclusive = small, poorly fitted or top-dose-only effect, or another doubt; inactive = no such curve, though single readings can be large; an effect the other way counts as inactive or inconclusive. Potency is read from the fitted curve at half-maximal effect."}
{"target": "Rap guanine nucleotide exchange factor 3 (Homo sapiens) (UniProt O95398)", "sequence (O95398 whole entry, looked up)": "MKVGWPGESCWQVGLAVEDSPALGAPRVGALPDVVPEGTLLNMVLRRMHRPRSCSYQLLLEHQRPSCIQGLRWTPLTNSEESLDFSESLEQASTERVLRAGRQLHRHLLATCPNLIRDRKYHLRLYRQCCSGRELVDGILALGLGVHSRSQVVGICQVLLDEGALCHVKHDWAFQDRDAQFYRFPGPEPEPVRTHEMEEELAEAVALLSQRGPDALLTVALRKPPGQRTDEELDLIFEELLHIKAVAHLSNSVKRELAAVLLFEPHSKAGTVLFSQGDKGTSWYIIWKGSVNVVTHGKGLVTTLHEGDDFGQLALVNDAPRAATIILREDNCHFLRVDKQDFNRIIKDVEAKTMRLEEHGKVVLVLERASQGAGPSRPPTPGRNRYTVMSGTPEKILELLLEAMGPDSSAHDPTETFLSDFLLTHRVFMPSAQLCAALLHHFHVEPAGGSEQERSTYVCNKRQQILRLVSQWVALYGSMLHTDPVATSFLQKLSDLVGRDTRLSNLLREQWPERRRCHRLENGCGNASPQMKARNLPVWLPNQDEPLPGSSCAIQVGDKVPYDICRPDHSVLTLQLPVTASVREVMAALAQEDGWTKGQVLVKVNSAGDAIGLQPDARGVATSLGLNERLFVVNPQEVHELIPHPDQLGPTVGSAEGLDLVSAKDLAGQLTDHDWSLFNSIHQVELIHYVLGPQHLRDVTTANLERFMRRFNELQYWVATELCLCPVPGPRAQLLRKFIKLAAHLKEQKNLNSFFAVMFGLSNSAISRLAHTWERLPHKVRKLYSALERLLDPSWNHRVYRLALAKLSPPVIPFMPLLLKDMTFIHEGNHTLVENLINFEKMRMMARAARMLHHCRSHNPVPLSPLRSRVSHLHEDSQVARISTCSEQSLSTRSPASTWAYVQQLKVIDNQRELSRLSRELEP", "experiment": "Confirmatory qHTS for antagonist of cAMP-regulated guanine nucleotide exchange factor 3 (EPAC1) (AID 1645880); also: nearly all actives have a fitted effect of over 55% in size;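 as to activity, negative = inhibition: plate controls were DMSO only for no effect and full effect of the ATA control for full effect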", "conditions": "EPAC1 Rap1B-BODIPY-GDP exchange, fluorescence; activity, negative = inhibition: at 115 µM (top of the series)", "in_short": "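Released BODIPY-GDP fluoresces less than Rap1-bound BODIPY-GDP; the signal is followed at 480/540 nm at 5-min intervals over 30 min, after 5 min at room temperature. Reactions contain 100 nM EPAC1, 250 nM RAP1B-BODIPY-GDP and 50 uM GDP; results are normalized to ATA and DMSO.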", "units": {"activity, negative = inhibition": "%"}}
{"smiles": "CN(C)c1ccc(/C=C(\\C#N)C(=O)c2ccccc2)cc1", "activity, negative = inhibition": 11.5}
{"smiles": "NC(=O)c1c(NC(=O)c2ccccc2)sc2c1CCN(Cc1ccccc1)C2", "activity, negative = inhibition": 36}
{"smiles": "COc1cccc(-n2c(SCC(=O)Nc3ccc(F)cc3F)nc3c([nH]c4ccccc43)c2=O)c1", "activity, negative = inhibition": 44}
{"smiles": "CCOc1ccc(NC(=O)/C(C#N)=C/c2ccc(N3CCCC3)c(C)c2)cc1", "activity, negative = inhibition": 4.23}
{"smiles": "Cc1ccc(S(=O)(=O)C2(C(=O)Nc3ccc(Br)cc3)CC2)cc1", "activity, negative = inhibition": -21.1}
{"smiles": "CCOC(=O)C1=C(C)N=c2s/c(=C\\c3cccn3C)c(=O)n2C1c1cccc(OC)c1OC", "note": "(stereo not given)", "activity, negative = inhibition": 2.61}
{"smiles": "COc1ccc(NC(=O)c2c(-c3ccccc3)c(-c3ccccc3)nn(C)c2=O)c(OC)c1", "activity, negative = inhibition": -24.6}
{"smiles": "CCOC(=O)N1CCc2c(sc3c2c(=O)n(-c2ccc(F)cc2)c(=O)n3CC(=O)c2ccc(Cl)cc2)C1", "activity, negative = inhibition": -5.37}
{"smiles": "CN(C)c1ccc(C2C=C(c3ccc(Cl)cc3OC(F)F)Nc3ncnn32)cc1", "note": "(stereo not given)", "activity, negative = inhibition": 113}
{"smiles": "CCc1ccc(NC(=O)/C(C#N)=C/c2cc3ccc(C)cc3nc2N2CCOCC2)cc1", "activity, negative = inhibition": -15.3}
{"smiles": "CN(C)c1ccc(/C=C2\\SC(=S)N(Nc3ncc(C(F)(F)F)cc3Cl)C2=O)cc1", "activity, negative = inhibition": 64.4}
{"smiles": "CN(C)c1ccc(C(=O)/C=C/c2ccc(Br)cc2)cc1", "activity, negative = inhibition": -18.8}
{"smiles": "COc1ccccc1C(=O)NNC(=O)CCCN1C(=O)/C(=C/c2cccs2)SC1=S", "activity, negative = inhibition": -4.78}
{"smiles": "O=S(=O)(NCC(c1ccco1)N1CCc2ccccc21)c1ccccc1", "note": "(stereo not given)", "activity, negative = inhibition": -24.2}
{"smiles": "COC(=O)c1c(C)c2c(C)cc3ccccn3c-2c1C(=O)OC", "activity, negative = inhibition": 11.5}
{"smiles": "CCOc1ccccc1Oc1nc(C)nc2c1oc1ccccc12", "activity, negative = inhibition": -17.6}
{"smiles": "O=C(N/N=C/c1cc(Cl)cc([N+](=O)[O-])c1O)NC12CC3CC(CC(C3)C1)C2", "Potency": "10.7 µM (active)"}
{"smiles": "COc1ccc(-c2ncccc2OC(=O)C23CC4CC(CC(C4)C2)C3)cc1OC", "activity, negative = inhibition": -17.2}
{"smiles": "COc1ccc(NC(=O)/C(C#N)=C\\c2ccc(OCc3ccc(C(=O)O)cc3)c(OC)c2)cc1", "Potency": "67.5 µM (active)"}
{"smiles": "COc1ccc(OC)c(/C=C2\\SC(=S)N(Cc3cccnc3)C2=O)c1", "activity, negative = inhibition": 15.9}
{"smiles": "O=C(c1cccs1)N(Cc1cccnc1)c1nc2c(Cl)cccc2s1", "activity, negative = inhibition": -14.5}
{"smiles": "O=C1CCC2CN3CCc4c([nH]c5ccccc45)C3CC2C1", "note": "(stereo not given)", "activity, negative = inhibition": 1.68}
{"smiles": "Cc1ccc2nc(/C(C#N)=C\\c3ccc(N4CCOCC4)o3)[nH]c2c1", "activity, negative = inhibition": 22.1}
{"smiles": "O=C(NCc1ccco1)c1ccc(Cn2c(=S)[nH]c3ccccc3c2=O)cc1", "activity, negative = inhibition": 21.9}
{"smiles": "COC(=O)c1ccccc1C(=O)c1cccc2ccccc12", "activity, negative = inhibition": -7.09}
{"smiles": "COC(=O)c1cc2oc(C)cc2n1Cc1cc(C)ccc1C", "activity, negative = inhibition": -37.4}
{"smiles": "Cc1cccn2c(=O)c(/C=C(\\C#N)c3nc4ccccc4n3C)c(Oc3ccc(Br)cc3)nc12", "activity, negative = inhibition": 13.7}
{"smiles": "COC(=O)C1=CC(C(=O)c2cccs2)=NN(c2ccc(OC)cc2)C1C(=O)OC", "note": "(stereo not given)", "activity, negative = inhibition": -8.27}
{"smiles": "Nc1ccccc1Oc1ccc2ccccc2c1", "activity, negative = inhibition": -20.7}
{"smiles": "CCN(C(=O)CN1CCN(c2ccccc2O)CC1)c1c(N)n(Cc2ccccc2)c(=O)[nH]c1=O", "activity, negative = inhibition": -2.42}
{"smiles": "CN1CCc2c(sc(NC(=O)CSc3ccccc3)c2-c2nc3ccccc3s2)C1", "activity, negative = inhibition": -15.5}
{"smiles": "CCOc1cc(/C=N/NC(=O)c2ccc(-c3csc(Nc4ccc(C)cc4)n3)cc2)ccc1OCC(=O)O", "Potency": "23.9 µM (active)"}
{"smiles": "O=S1(=O)NC(c2ccccc2)CC(CC2CCCCC2)O1", "note": "(stereo not given)", "activity, negative = inhibition": -24.9}
{"smiles": "COC(=O)c1ccc2nc(-c3ccccc3)c(Cc3cccc(F)c3)n2c1", "activity, negative = inhibition": -17.6}
{"smiles": "COc1ccc(N=Cc2c(O)ccc3ccccc23)cc1", "activity, negative = inhibition": -8.57}
{"smiles": "Cc1cccc(-c2nc3nc(C)cc(NCc4ccccc4Cl)n3n2)c1", "activity, negative = inhibition": 16}
{"smiles": "COc1ccc(/C(O)=C/c2nc3ccccc3n(-c3ccccc3)c2=O)cc1", "activity, negative = inhibition": 99}
{"smiles": "CN(C)c1ccc(/C=C/C(=O)c2cccc(Br)c2)cc1", "activity, negative = inhibition": 89.1}
{"smiles": "COc1ccc(OC)c(NC(=S)N2c3ccccc3CC2C)c1", "note": "(stereo not given)", "activity, negative = inhibition": -11.5}
{"smiles": "COc1cc2c(c(OC)c1OC)C(c1ccc(C)cc1)CC(=O)O2", "note": "(stereo not given)", "activity, negative = inhibition": -14.1}
{"target": "Rap guanine nucleotide exchange factor 4 (Homo sapiens) (UniProt Q8WZA2)", "sequence (Q8WZA2 whole entry, looked up)": "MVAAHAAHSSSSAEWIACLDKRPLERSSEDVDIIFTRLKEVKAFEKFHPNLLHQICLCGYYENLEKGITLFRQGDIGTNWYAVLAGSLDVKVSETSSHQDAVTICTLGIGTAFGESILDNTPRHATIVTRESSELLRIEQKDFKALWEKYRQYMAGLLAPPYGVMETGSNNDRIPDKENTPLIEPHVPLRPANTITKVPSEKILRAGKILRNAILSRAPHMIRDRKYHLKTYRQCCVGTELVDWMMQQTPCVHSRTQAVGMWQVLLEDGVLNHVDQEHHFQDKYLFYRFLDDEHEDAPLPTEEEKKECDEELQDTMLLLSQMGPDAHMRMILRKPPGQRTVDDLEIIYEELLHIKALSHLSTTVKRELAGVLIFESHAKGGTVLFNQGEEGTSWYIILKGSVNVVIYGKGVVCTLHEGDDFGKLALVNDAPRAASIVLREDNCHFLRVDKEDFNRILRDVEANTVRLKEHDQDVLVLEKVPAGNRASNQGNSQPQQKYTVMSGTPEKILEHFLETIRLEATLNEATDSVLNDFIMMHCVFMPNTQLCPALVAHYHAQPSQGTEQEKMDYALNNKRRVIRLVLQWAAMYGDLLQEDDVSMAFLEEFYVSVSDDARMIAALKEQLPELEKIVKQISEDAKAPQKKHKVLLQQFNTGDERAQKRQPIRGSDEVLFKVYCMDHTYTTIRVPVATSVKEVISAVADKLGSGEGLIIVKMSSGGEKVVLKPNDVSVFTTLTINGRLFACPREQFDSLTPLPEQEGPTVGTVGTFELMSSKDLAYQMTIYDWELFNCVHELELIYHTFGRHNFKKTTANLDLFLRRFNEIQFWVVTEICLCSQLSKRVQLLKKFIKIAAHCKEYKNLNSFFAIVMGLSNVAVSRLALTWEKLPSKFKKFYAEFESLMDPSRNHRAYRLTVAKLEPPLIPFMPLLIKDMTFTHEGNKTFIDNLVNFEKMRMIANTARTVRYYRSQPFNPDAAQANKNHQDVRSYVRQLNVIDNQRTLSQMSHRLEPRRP", "experiment": "Confirmatory qHTS for agonist of cAMP-regulated guanine nucleotide exchange factor 4 (EPAC2) (AID 1645884);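 also: nucleotide exchange releases bodipy-GDP from Rap1 and this lowers its fluorescence; nearly all actives have a fitted effect of over 65% in size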; as to activation: % is scaled to controls: 0 for no effect and ±100 for the full control effect", "conditions": "EPAC2 GEF activity, Rap1B-BODIPY-GDP fluorescence; series mostly up to 154 µM; activation: at the top concentration"}
{"smiles": "CN(C)c1ccc(/C=C(\\C#N)C(=O)c2ccccc2)cc1", "activation": "17.4% [at 17.1 µM, percent relative to cAMP agonist control]"}
{"smiles": "NC(=O)c1c(NC(=O)c2ccccc2)sc2c1CCN(Cc1ccccc1)C2", "Potency": "112 µM (active)"}
{"smiles": "COc1cccc(-n2c(SCC(=O)Nc3ccc(F)cc3F)nc3c([nH]c4ccccc43)c2=O)c1", "activation": "15.2% [at 83.8 µM, percent relative to cAMP agonist control]"}
{"smiles": "CCOc1ccc(NC(=O)/C(C#N)=C/c2ccc(N3CCCC3)c(C)c2)cc1", "activation": "3.1% [at 17.1 µM, percent relative to cAMP agonist control]"}
{"smiles": "Cc1ccc(S(=O)(=O)C2(C(=O)Nc3ccc(Br)cc3)CC2)cc1", "activation": "6.34% [at 17.1 µM, percent relative to cAMP agonist control]"}
{"smiles": "CCOC(=O)C1=C(C)N=c2s/c(=C\\c3cccn3C)c(=O)n2C1c1cccc(OC)c1OC", "note": "(stereo not given)", "activation": "19.2% [at 17.1 µM, percent relative to cAMP agonist control]"}
{"smiles": "COc1ccc(NC(=O)c2c(-c3ccccc3)c(-c3ccccc3)nn(C)c2=O)c(OC)c1", "activation": "-0.903% [at 83.8 µM, percent relative to cAMP agonist control]"}
{"smiles": "CCOC(=O)N1CCc2c(sc3c2c(=O)n(-c2ccc(F)cc2)c(=O)n3CC(=O)c2ccc(Cl)cc2)C1", "activation": "-22% [at 83.8 µM, percent relative to cAMP agonist control]"}
{"smiles": "CN(C)c1ccc(C2C=C(c3ccc(Cl)cc3OC(F)F)Nc3ncnn32)cc1", "note": "(stereo not given)", "activation": "4.39% [at 17.1 µM, percent relative to cAMP agonist control]"}
{"smiles": "CCc1ccc(NC(=O)/C(C#N)=C/c2cc3ccc(C)cc3nc2N2CCOCC2)cc1", "activation": "0% [at 17.1 µM, percent relative to cAMP agonist control]"}
{"smiles": "CN(C)c1ccc(/C=C2\\SC(=S)N(Nc3ncc(C(F)(F)F)cc3Cl)C2=O)cc1", "Potency": "112 µM (active)"}
{"smiles": "CN(C)c1ccc(C(=O)/C=C/c2ccc(Br)cc2)cc1", "Potency": "112 µM (active)"}
{"smiles": "COc1ccccc1C(=O)NNC(=O)CCCN1C(=O)/C(=C/c2cccs2)SC1=S", "activation": "1.7% [at 17.1 µM, percent relative to cAMP agonist control]"}
{"smiles": "O=S(=O)(NCC(c1ccco1)N1CCc2ccccc21)c1ccccc1", "note": "(stereo not given)", "activation": "5.38% [at 17.1 µM, percent relative to cAMP agonist control]"}
{"smiles": "COC(=O)c1c(C)c2c(C)cc3ccccn3c-2c1C(=O)OC", "activation": "10.6% [at 17.1 µM, percent relative to cAMP agonist control]"}
{"smiles": "CCOc1ccccc1Oc1nc(C)nc2c1oc1ccccc12", "activation": "-1.07% [at 83.8 µM, percent relative to cAMP agonist control]"}
{"smiles": "O=C(N/N=C/c1cc(Cl)cc([N+](=O)[O-])c1O)NC12CC3CC(CC(C3)C1)C2", "activation": "-23.3%"}
{"smiles": "COc1ccc(-c2ncccc2OC(=O)C23CC4CC(CC(C4)C2)C3)cc1OC", "activation": "1.83% [at 17.1 µM, percent relative to cAMP agonist control]"}
{"smiles": "COc1ccc(NC(=O)/C(C#N)=C\\c2ccc(OCc3ccc(C(=O)O)cc3)c(OC)c2)cc1", "activation": "21.6%"}
{"smiles": "COc1ccc(OC)c(/C=C2\\SC(=S)N(Cc3cccnc3)C2=O)c1", "activation": "3.3% [at 17.1 µM, percent relative to cAMP agonist control]"}
{"smiles": "O=C(c1cccs1)N(Cc1cccnc1)c1nc2c(Cl)cccc2s1", "activation": "-0.248% [at 83.8 µM, percent relative to cAMP agonist control]"}
{"smiles": "O=C1CCC2CN3CCc4c([nH]c5ccccc45)C3CC2C1", "note": "(stereo not given)", "activation": "-5.59% [at 17.1 µM, percent relative to cAMP agonist control]"}
{"smiles": "Cc1ccc2nc(/C(C#N)=C\\c3ccc(N4CCOCC4)o3)[nH]c2c1", "activation": "11.1% [at 17.1 µM, percent relative to cAMP agonist control]"}
{"smiles": "O=C(NCc1ccco1)c1ccc(Cn2c(=S)[nH]c3ccccc3c2=O)cc1", "activation": "17.1%"}
{"smiles": "COC(=O)c1ccccc1C(=O)c1cccc2ccccc12", "activation": "13.1%"}
{"smiles": "COC(=O)c1cc2oc(C)cc2n1Cc1cc(C)ccc1C", "activation": "16.4% [at 83.8 µM, percent relative to cAMP agonist control]"}
{"smiles": "Cc1cccn2c(=O)c(/C=C(\\C#N)c3nc4ccccc4n3C)c(Oc3ccc(Br)cc3)nc12", "activation": "-57% [at 83.8 µM, percent relative to cAMP agonist control]"}
{"smiles": "COC(=O)C1=CC(C(=O)c2cccs2)=NN(c2ccc(OC)cc2)C1C(=O)OC", "note": "(stereo not given)", "activation": "9.11% [at 17.1 µM, percent relative to cAMP agonist control]"}
{"smiles": "Nc1ccccc1Oc1ccc2ccccc2c1", "activation": "14.4%"}
{"smiles": "CCN(C(=O)CN1CCN(c2ccccc2O)CC1)c1c(N)n(Cc2ccccc2)c(=O)[nH]c1=O", "activation": "0.794%"}
{"smiles": "CN1CCc2c(sc(NC(=O)CSc3ccccc3)c2-c2nc3ccccc3s2)C1", "activation": "0% [at 83.8 µM, percent relative to cAMP agonist control]"}
{"smiles": "CCOc1cc(/C=N/NC(=O)c2ccc(-c3csc(Nc4ccc(C)cc4)n3)cc2)ccc1OCC(=O)O", "activation": "10.2%"}
{"smiles": "O=S1(=O)NC(c2ccccc2)CC(CC2CCCCC2)O1", "note": "(stereo not given)", "activation": "26.6% [at 17.1 µM, percent relative to cAMP agonist control]"}
{"smiles": "COC(=O)c1ccc2nc(-c3ccccc3)c(Cc3cccc(F)c3)n2c1", "activation": "4.96% [at 17.1 µM, percent relative to cAMP agonist control]"}
{"smiles": "COc1ccc(N=Cc2c(O)ccc3ccccc23)cc1", "activation": "6.9% [at 17.1 µM, percent relative to cAMP agonist control]"}
{"smiles": "Cc1cccc(-c2nc3nc(C)cc(NCc4ccccc4Cl)n3n2)c1", "activation": "-16.7% [at 83.8 µM, percent relative to cAMP agonist control]"}
{"smiles": "COc1ccc(/C(O)=C/c2nc3ccccc3n(-c3ccccc3)c2=O)cc1", "Potency": "100 µM (active)"}
{"smiles": "CN(C)c1ccc(/C=C/C(=O)c2cccc(Br)c2)cc1", "activation": "-16% [at 17.1 µM, percent relative to cAMP agonist control]"}
{"smiles": "COc1ccc(OC)c(NC(=S)N2c3ccccc3CC2C)c1", "note": "(stereo not given)", "activation": "12.4% [at 17.1 µM, percent relative to cAMP agonist control]"}
{"smiles": "COc1cc2c(c(OC)c1OC)C(c1ccc(C)cc1)CC(=O)O2", "note": "(stereo not given)", "activation": "3.46% [at 17.1 µM, percent relative to cAMP agonist control]"}
